High-throughput results as filed in PubChem.
PfGluPho inh: PfG6PD (Plasmodium falciparum) enzyme inhibition. PfGluPho enzyme, NADPH resazurin-diaphorase fluorescence. inhibition, % at 20 µM. 350,000 tested, 0.78% active;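 active means inhibition reaching at least a set limit at 20 µM in the primary screen, cut at about 59% in these data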;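 further: 0% = DMSO wells with substrate and 100% = DMSO wells lacking glucose-6-phosphate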
FAS-TE inh: FAS thioesterase (human) inhibition; P49327; recombinant FAS-TE, OMFH fluorogenic substrate, fluorescence endpoint; inhibition, % at 15 µM; 360,000 tested, 0.67% active; AID 602261;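 active means compounds whose normalised, plate-corrected inhibition of enzyme fluorescence in the single-dose primary screen is 50% or more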;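 further: 0% = DMSO with enzyme and 100% = substrate without enzyme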
Target sequence (P49327 whole entry, looked up): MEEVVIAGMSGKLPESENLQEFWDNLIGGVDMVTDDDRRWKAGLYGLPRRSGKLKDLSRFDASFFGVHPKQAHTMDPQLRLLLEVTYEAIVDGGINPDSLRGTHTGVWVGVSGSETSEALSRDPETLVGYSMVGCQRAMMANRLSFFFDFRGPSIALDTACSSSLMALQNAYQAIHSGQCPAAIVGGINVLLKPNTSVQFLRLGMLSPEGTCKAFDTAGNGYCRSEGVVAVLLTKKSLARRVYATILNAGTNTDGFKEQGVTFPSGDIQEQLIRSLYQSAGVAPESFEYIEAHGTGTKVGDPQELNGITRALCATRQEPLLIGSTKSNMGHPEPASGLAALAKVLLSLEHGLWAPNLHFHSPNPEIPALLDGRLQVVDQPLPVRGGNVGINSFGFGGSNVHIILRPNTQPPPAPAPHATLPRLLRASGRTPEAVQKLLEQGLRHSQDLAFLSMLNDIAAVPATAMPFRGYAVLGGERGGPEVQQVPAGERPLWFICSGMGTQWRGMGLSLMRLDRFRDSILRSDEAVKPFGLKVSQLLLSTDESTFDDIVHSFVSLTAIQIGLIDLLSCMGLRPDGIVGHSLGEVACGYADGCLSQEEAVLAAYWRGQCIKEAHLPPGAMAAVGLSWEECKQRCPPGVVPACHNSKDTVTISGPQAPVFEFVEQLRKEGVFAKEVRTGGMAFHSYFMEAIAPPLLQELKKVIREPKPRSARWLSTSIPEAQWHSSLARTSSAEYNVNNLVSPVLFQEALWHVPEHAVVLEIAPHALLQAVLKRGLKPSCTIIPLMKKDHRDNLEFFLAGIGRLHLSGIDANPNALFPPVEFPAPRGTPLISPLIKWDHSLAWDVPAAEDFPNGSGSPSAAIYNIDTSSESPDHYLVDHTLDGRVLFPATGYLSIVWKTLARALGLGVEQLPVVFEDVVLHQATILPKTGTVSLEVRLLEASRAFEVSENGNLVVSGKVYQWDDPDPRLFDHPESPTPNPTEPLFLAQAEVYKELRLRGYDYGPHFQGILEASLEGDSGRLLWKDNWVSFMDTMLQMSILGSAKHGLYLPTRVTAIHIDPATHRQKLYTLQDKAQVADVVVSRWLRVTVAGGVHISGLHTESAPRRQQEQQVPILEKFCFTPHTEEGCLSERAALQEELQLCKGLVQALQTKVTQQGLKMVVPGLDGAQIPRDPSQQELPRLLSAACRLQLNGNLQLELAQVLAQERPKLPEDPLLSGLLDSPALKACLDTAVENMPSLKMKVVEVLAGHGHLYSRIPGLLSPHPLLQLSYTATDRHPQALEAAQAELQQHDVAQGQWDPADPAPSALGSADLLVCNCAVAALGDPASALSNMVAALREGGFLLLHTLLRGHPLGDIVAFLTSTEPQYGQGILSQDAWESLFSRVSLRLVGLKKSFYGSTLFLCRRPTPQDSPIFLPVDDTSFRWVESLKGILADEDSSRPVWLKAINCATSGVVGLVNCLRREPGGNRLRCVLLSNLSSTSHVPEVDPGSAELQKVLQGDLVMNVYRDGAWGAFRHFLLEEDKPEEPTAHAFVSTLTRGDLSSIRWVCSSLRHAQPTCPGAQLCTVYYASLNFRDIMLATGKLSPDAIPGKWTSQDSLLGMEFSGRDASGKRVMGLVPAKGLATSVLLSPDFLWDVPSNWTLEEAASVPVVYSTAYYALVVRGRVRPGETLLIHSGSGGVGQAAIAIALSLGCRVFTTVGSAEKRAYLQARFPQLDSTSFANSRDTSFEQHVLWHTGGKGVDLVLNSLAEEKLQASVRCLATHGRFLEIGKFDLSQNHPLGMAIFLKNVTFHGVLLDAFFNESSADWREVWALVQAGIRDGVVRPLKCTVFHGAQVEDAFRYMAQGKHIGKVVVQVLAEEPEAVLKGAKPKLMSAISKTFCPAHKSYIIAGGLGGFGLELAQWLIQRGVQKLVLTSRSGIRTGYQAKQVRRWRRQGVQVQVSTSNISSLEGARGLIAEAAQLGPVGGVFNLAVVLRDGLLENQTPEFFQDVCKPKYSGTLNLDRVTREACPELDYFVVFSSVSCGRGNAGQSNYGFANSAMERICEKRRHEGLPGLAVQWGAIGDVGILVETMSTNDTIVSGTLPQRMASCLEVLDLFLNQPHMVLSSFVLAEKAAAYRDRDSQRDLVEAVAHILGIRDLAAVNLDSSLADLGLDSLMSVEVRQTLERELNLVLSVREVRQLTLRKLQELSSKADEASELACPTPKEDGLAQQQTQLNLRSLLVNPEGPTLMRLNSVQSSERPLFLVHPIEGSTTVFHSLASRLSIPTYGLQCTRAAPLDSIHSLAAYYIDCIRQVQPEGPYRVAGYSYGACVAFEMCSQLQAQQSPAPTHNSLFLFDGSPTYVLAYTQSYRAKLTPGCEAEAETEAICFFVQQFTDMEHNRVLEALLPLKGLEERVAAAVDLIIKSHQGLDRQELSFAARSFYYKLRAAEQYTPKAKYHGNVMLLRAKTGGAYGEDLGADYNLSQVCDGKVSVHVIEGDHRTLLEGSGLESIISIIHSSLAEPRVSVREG
Neddylation inh: cullin neddylation inhibition | TR-FRET cullin neddylation, biochemical | calls only at 25 µM | 360,000 tested, 0.58% active; in the data active means inhibition above about 36%
proKLK7 act: proKLK7 (human) activation, primary screen | 370,000 tested, 0.9% active | activation, % at 7 µM | AID 652039 | purified proKLK7, EDANS-DABCYL substrate fluorescence; 100% is mature enzyme control, 0% vehicle;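 active means activation above the mean of all tested compounds plus 3 SD, computed per campaign excluding outliers beyond control limits, cut at about 13% in these data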
FAS-TE inh conf: FAS thioesterase (human) inhibition, confirmation; shares compounds with FAS-TE inh; recombinant FAS-TE, OMFH fluorogenic substrate, fluorescence; inhibition, % at 15 µM; 2,300 tested, 45% active;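 active means compounds inhibiting the enzyme by at least 50% at 15 µM in any one of the replicates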;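 further: 0% = enzyme with DMSO only and 100% = wells lacking enzyme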
* hit, by the source's call; i = inactive; / = not tested or not shown. Sampled rows, rich in hits. Any-hit rate of the full collection: about 2.7%.

SMILES	PfGluPho inh	FAS-TE inh	Neddylation inh	proKLK7 act	FAS-TE inh conf
CSC[C@H]1CN(c2ccc(Br)cc2)C(=O)[C@@H]1CC(=O)Nc1ccc(Br)cc1	1	8	i	0	/
C=CCN1C(=O)/C(=C/c2ccc(OC(C)=O)c(OCC)c2[N+](=O)[O-])SC1=S	6	75*	i	0	46*
CCOc1ccc(Oc2c(Cl)c(Br)nn(Cc3cccc4ccccc34)c2=O)cc1	/	/	/	0	/
COC(=O)[C@]12C[C@H](CC(=O)NCCC(C)C)C(=O)N(CCC3=CCCCC3)C1=C[C@H](C(C)(C)C)O[C@@H]2C	/	/	/	0	/
O=[N+]([O-])c1ccc(OCCCN2CCC(C(O)(c3ccccc3)c3ccccc3)CC2)c(Cl)c1	/	/	/	0	/
O=S(=O)(c1ccc(S(=O)(=O)N2CCCC2)cc1)N1CCCCC1	2	/	/	/	/
COc1ccc(-n2c(SCC(=O)Nc3ccc(S(=O)(=O)Nc4nccs4)cc3)nnc2-c2ccccc2)cc1	/	/	/	0	/
CN1C(=O)/C(=C\c2cc(N=Nc3ccccc3)ccc2O)SC1=S	10	66*	i	-1	38*
O=C(c1ccc([N+](=O)[O-])cc1)N1CCC(Cc2ccccc2)CC1	4	59*	i	0	54*
CC[C@@]12C(=O)N(c3cccc(F)c3)C(=O)N1[C@H](c1ccc(OC)cc1)[C@@H]1C(=O)N(C(C)(C)C)C(=O)[C@@H]12	12	-4	i	0	/
Cc1cc(C)cc(C(=O)OCCCN(C)C2CN(Cc3cn(Cc4ccc([N+](=O)[O-])cc4)nn3)S(=O)(=O)C2)c1 (stereo not given)	/	/	/	0	/
S=c1[nH]nc(-c2n[nH]c3c2CCC3)n1N=Cc1cccs1	/	/	/	1	/
N#Cc1ccccc1Sc1ccccc1C(=O)Nc1ccc2ccccc2c1	27	60*	i	-5	38
CCN(CC)C(=O)C1=C(C)N(CCCN2CCCC2=O)C(=O)C(CC(=O)NCc2cccs2)C1 (stereo not given)	1	-2	i	0	/
COc1cccc(OCCOc2ccc(/C=C3/SC(=S)NC3=O)cc2)c1	30	68*	i	0	40
COc1cccc(NC(=O)C2CCCN2C(=O)Nc2cccc3c2OCO3)c1 (stereo not given)	/	/	/	0	/
O=C(NCCc1ccccc1)c1ccc(-c2ccc(F)c(F)c2)c2ccoc12	/	26	i	-1	/
Cc1cc(C(=O)COC(=O)c2ccc(N)c([N+](=O)[O-])c2)c(C)n1-c1ccc2c(c1)OCO2	10	63*	i	0	6
CC(C)(C)NC(=O)/C(=C\C=C\c1ccccc1)NC(=O)c1ccc([N+](=O)[O-])cc1	-22	78*	i	-1	89*
COCCCNC(=O)C[C@H]1C[C@@]2(C(=O)OC)C(=C[C@H](C3CCCC3)O[C@@H]2C)N(CCC2=CCCCC2)C1=O	/	/	/	0	/
CCOc1cc(S(=O)(=O)NCc2ccc(OC)cc2)c(OCC)cc1-n1cnnn1	-20	-4	i	1	/
O=C(C[C@H]1C[C@H](C(=O)N2CCOCC2)[C@@]2(CCC3CCCC3)c3[nH]c4ccc(Cl)cc4c3CCN2C1=O)NCC12CC3CC(CC(C3)C1)C2	2	82*	i	1	2
O=[N+]([O-])c1ccc(-c2nc(NCC3CCCO3)c3ccccc3n2)cc1 (stereo not given)	13	60*	i	0	16
COC(=O)c1sccc1NC(=O)Nc1ccccc1OC	48	9	i	0	/
COc1ccc(-c2[nH]nc3c2C(c2ccsc2)C(C#N)=C(N)O3)cc1 (stereo not given)	1	-4	i	-1	/
SMILES	PfGluPho inh	FAS-TE inh	Neddylation inh	proKLK7 act	FAS-TE inh conf
COC(=O)c1cc(C(=O)OCC(=O)NCc2cccs2)cc([N+](=O)[O-])c1	-5	64*	i	0	45
O=C(CCC(=O)Nc1ccc(F)cc1)N/N=C/c1cc([N+](=O)[O-])ccc1O	-8	56*	i	0	65*
Cn1c(=O)c2cc3ccc(Cl)cc3nc2n(C)c1=O	-7	-2	i	-1	/
CC(C)(C)NC(=O)NC(=O)COC(=O)C1CCN(S(=O)(=O)c2cccs2)CC1	0	53*	i	-1	46*
C[C@@H]1CCN(C2CC2)S(=O)(=O)c2c(cccc2N2CCC[C@H]2CO)O1	/	/	/	0	/
N#Cc1cccc(NC(=O)c2cc(C3CCCCN3S(=O)(=O)c3cccc4cccnc34)on2)c1 (stereo not given)	/	30	i	0	/
O=C(COc1ccc2oc(-c3ccccc3)cc(=O)c2c1)NCc1ccco1	-17	3	i	/	/
O=C(NC1CCCCN(Cc2cccc(F)c2)C1=O)c1ccc(-c2ccccc2)cc1 (stereo not given)	/	/	/	0	/
O=C(c1ccncc1)N(c1ccc2oc3c(c2c1)CCCC3)S(=O)(=O)c1ccc(F)cc1	13	65*	i	0	43
COc1ccc(NC(=O)c2nc[nH]c2C(=O)N[C@H](C)c2ccccc2)cc1	7	56*	i	0	50*
O=C1N/C(=C/c2cccn2-c2ccc(F)cc2)C(=O)N1Cc1ccccc1	-2	-1	/	-42	/
N#CCSc1nc2c(sc(=S)n2Cc2ccco2)c(=O)n1-c1ccc(F)cc1	56	58*	i	-1	17
Cc1ccc(S(=O)(=O)Nc2ccc3c(c2)C(=O)N([C@@H](C)CO)C[C@@H](C)[C@@H](CN(C)S(=O)(=O)c2ccccc2)OCCCC[C@H](C)O3)cc1	17	79*	i	0	-2
O=C(COc1ccc(Cl)cc1)Nc1ccccc1Cl	-14	11	i	0	/
CCCCCCc1c(C)[nH]c2nc3ccccc3n2c1=O	-5	2	i	-1	/
COc1ccc([N+](=O)[O-])cc1NC(=O)CC1SC(=Nc2cccc(C)c2C)N(/N=C/c2cccc(OC)c2OC)C1=O (stereo not given)	6	87*	i	-1	8
CCOc1ccc(-n2c(SCc3ccc([N+](=O)[O-])cc3)nnc2-c2ccccc2)cc1	11	63*	i	0	56*
CN1C[C@H](C(=O)N[C@]2(C)O[C@@]3(O)[C@@H]4CCCN4C(=O)[C@H](Cc4ccccc4)N3C2=O)CC2c3cccc4[nH]cc(c34)C[C@H]21 (stereo not given in full)	-7	56*	i	1	52*
CCN(CC)c1ccc(C2C(C(=O)Nc3ccccn3)=C(C)NC3=C2C(=O)CC(C)(C)C3)cc1 (stereo not given)	3	-2	i	7	/
O=C1CC(c2cccc([N+](=O)[O-])c2)c2cc3c(cc2N1)CCC3 (stereo not given)	7	51*	i	0	33*
